Compound activity from PubChem.
In the library only some 2.4% were active in any assay of this set; here they are far more common.
D2 ag-1: HTS Assay for Allosteric Agonists of the Human D2 Dopamine Receptor: Primary Screen for Agonists. activation, % at 2 µM. 340,000 compounds, 0.53% hits. HEK293 T-REx D2 cells, calcium flux agonist mode. D(2) dopamine receptor (Homo sapiens), P14416;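 active = activation over 3 SD above normal in the single-dose calcium agonist read, cut at about 30% in these data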; also: 0% is about no effect
Target sequence (P14416 whole entry, looked up): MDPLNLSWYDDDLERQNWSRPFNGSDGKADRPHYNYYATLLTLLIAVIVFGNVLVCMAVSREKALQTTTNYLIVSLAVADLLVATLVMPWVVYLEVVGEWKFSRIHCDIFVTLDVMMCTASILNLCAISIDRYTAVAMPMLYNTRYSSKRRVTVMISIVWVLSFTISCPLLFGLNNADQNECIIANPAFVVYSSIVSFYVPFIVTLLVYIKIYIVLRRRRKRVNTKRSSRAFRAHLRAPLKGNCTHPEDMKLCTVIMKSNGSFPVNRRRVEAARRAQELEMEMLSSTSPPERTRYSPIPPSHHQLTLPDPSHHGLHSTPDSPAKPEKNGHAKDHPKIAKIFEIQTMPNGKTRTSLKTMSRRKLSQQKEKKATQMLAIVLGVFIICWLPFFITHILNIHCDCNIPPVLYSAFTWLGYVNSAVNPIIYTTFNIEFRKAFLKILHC
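In this primary screen, compounds producing a positive calcium signal within 180 s of addition to tetracycline-induced, force-coupled HEK293 Trex D2 cells are flagged; cells are dye-loaded with a no-wash calcium kit beforehand.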
D2 PAM-1: Beta-Arrestin HTS for Positive Allosteric Modulators of the Human D2 Dopamine Receptor: Potentiators; DiscoveRx D2 beta-arrestin cells, luminescence, 90 min; 100% = 57 uM dopamine signal; D(2) dopamine receptor (Homo sapiens), P14416; potentiation, % (test concentration not listed); 360,000 compounds, 0.23% hits; AID 624464, 2012; in the data active = potentiation above about 50%
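PathHunter D2 cells, attached overnight at 37 deg C, received compound in DMSO plus dopamine at EC20 (50 nM final) for 90 min at 37 deg C. Beta-arrestin recruitment was read as luminescence after 1 h with detection reagent at ambient temperature.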
D2 antagonist: HTS Assay for Allosteric Antagonists of the Human D2 Dopamine Receptor: Primary Screen for Antagonists | D(2) dopamine receptor (Homo sapiens), P14416 | inhibition, % at 10 µM | 340,000 compounds, 2% hits | HEK293 TREx D2 cells, calcium flux, dopamine EC80; in the data active = inhibition above about 30%; inactive = below that, where a call was filed; also: 0% is about no effect
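Calcium flux kinetic readout in an inducible HEK293 TREx D2 line plated overnight at 30 C. After 180 s compound exposure, an EC80 dopamine challenge follows with another 180 s kinetic read to detect antagonism.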
D2 ag-2: Beta-Arrestin HTS for Positive Allosteric Modulators of the Human D2 Dopamine Receptor: Agonists; D(2) dopamine receptor (Homo sapiens), P14416; DiscoveRx PathHunter D2 beta-arrestin, luminescence, 90 min; 100% = 57 uM dopamine signal; 360,000 compounds, 0.084% hits; activation, % (concentration not given with the values); in the data active = activation above about 40%
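DiscoveRx PathHunter D2 beta-arrestin cells (2,100/well) attached overnight, then compound-stimulated 90 min at 37 C in HBSS/10 mM HEPES/0.1% Tween-20 buffer; beta-galactosidase complementation read by luminescence after 1 h at ambient temperature. Dopamine 57 uM final (EC100) as control.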
D2 PAM-2: HTS Assay for Positive Allosteric Modulators of the Human D2 Dopamine Receptor: Primary Screen for Potentiators. 340,000 compounds, 0.34% hits. HEK293 T-REx D2, calcium flux, EC20 dopamine potentiation. potentiation, % at 10 µM. D(2) dopamine receptor (Homo sapiens), P14416;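 active = potentiation over 3 SD above the plate norm, cut at about 30% in these data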; also: 0% is about no effect
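Potentiation of an EC20 dopamine calcium response is measured in a force-coupled, tetracycline-inducible Hek293 Trex D2 line. Compound-only kinetic reads over 180 s flag agonists before dopamine addition.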
* hit, by the source's call; ? = inconclusive; nt = not tested or not shown.

SMILES	D2 ag-1	D2 PAM-1	D2 antagonist	D2 ag-2	D2 PAM-2
COc1ccc(F)cc1CN1CCN(c2cc(C)nc3c4c(C)cc(C)nc4nn23)CC1	-0.1	nt	-11.9	nt	-10.3
CC(C)N(Cc1cc2ccccc2[nH]c1=O)C(=O)c1cccc([N+](=O)[O-])c1	0.7	0.1	1.2	-1.1	6.0
Cc1ccc(C(C)C)c(OCCCNCc2cccnc2)c1	-0.6	-23.2	9.6	-3.2	-12.3
CCOC(=O)N1CCN(CCC(=O)Nc2cccc(F)c2)CC1	-2.0	nt	nt	nt	7.6
Cc1ccc(-c2cc3c(N4CCN(c5cc(C)ccc5C)CC4)nccn3n2)cc1	0.3	nt	nt	nt	-5.8
CC(C)=C1C2CCC1C(C(=O)NCCc1ccccc1)C2C(=O)O (centres undefined)	39.4*	-9.8	-37.7	0.6	-10.8
COc1ccccc1CNc1nc2c(S(=O)(=O)c3ccc(C)c(C)c3)nnn2c2ccc(Cl)cc12	nt	nt	nt	nt	2.4
NC(=S)NNC(=O)C12CC3CC(CC(C3)C1)C2	62.2*	-3.5	43.9*	-1.4	-13.2
O=C(CCC(=O)Nc1ccc(Br)cc1)N/N=C/c1ccc(O)cc1	-1.3	-23.0	33.3*	-4.3	-23.2
CC(=N/O)/C(C)=N\NC(=O)c1ccccn1	0.2	-10.9	-9.9	1.0	-1.7
COc1ccc(C2C(=O)N(C3CCCCCC3)CC(=O)N2CCC2=CCCCC2)cc1 (centres undefined)	1.0	nt	nt	nt	-17.4
O=Cc1ccc2noc(-c3ccc(Cl)cc3)c2c1	nt	79.7*	nt	?	nt
Cc1cc2nc(-c3ccc(OCc4ccccc4F)cc3)cc(C(F)(F)F)n2n1	0.3	nt	nt	nt	-5.7
Cc1cc(C)c(S(=O)(=O)N2CCN(C(=O)C(C)Cn3nc(C)nc3C)CC2)c(C)c1 (centres undefined)	1.1	-8.9	35.0*	2.5	11.7
CCN(CC)CCOC(=O)c1ccc(Cl)cc1Cl	-0.7	-28.9	32.7*	-1.3	-14.4
COc1cc(/C=N/NC(=O)CCC(=O)Nc2ccc(Br)cc2)ccc1O	-0.1	-9.9	31.9*	0.7	-11.2
CC1(C2CC2)NC(=O)N(CC(=O)NCc2ccc(Cl)cc2Cl)C1=O (centres undefined)	0.1	-2.8	40.0*	-8.7	12.3
Cc1ccc(OCCCCN2CCC(C)CC2)cc1	1.2	-15.8	48.9*	2.1	-20.5
O=C1c2ccccc2CCCC12N=NCC2c1cccc2ccccc12 (centres undefined)	nt	118.6*	nt	?	nt
CCOc1ccc2nc(NC(=O)Nc3ccccc3)sc2c1	0.8	12.4	31.6*	-0.6	-2.0
CCN(c1cccc(C(F)(F)F)c1)S(=O)(=O)c1ccc2c(c1)CCN2C(C)=O	0.0	-26.5	31.0*	-1.1	-8.9
COc1ccc(OCC(=O)Nc2cc(-c3nc4ccccc4o3)ccc2Cl)cc1	-0.1	nt	nt	nt	-11.8
Cc1ccc([N+](=O)[O-])c(NC(=O)COC(=O)C2CC3CCCC(C2)C3=O)c1C (centres undefined)	0.3	-11.3	36.4*	-1.0	-3.7
O=C(CN1CCN(c2cccc(Cl)n2)CC1)N1CC(O)CO1 (centres undefined)	0.1	-7.9	2.5	0.0	-3.3
CC1CCN(C(=O)CSc2nnc3ccc(-c4cccnc4)nn23)CC1	-0.1	16.0	37.8*	-1.5	-4.4
SMILES	D2 ag-1	D2 PAM-1	D2 antagonist	D2 ag-2	D2 PAM-2
COc1ccccc1N1CCN(C(=O)c2cc3c(=O)n(Cc4ccco4)ccc3nc2C)CC1	0.5	nt	nt	nt	-18.4
O=C(Nc1ccn(-c2ccccc2)n1)c1ccc(Cl)cc1	-2.5	-30.4	63.3*	-1.5	-21.2
CC1CCC(C(C)C)C(OC(=O)COC(=O)c2cc(O)ccc2N)C1 (centres undefined)	-1.3	92.8*	4.9	?	0.4
COc1cccc(N2CCN(c3ncnc4c3cnn4-c3ccc(C)cc3C)CC2)c1	-0.2	25.3	22.8	86.7*	-7.8
CS(=O)(=O)c1ccccc1C(=O)NC1CCCc2ccccc21 (centres undefined)	0.9	-2.8	-5.6	-1.1	37.5*
Cc1ccc(CN2C(=O)c3ccccc3Sc3ccc(C(=O)NCc4ccco4)cc32)cc1	0.2	nt	nt	nt	7.3
COc1ccc(/C=C2\CC/C(=C\c3ccc(OC)c(OC)c3)C2=O)cc1OC	1.5	-8.2	-2.8	-2.9	12.2
Cc1cccc(NC(=O)c2ccc(-n3c(C)nnc3C)cc2)c1	0.5	nt	nt	nt	8.6
COc1ccc(CCC(C)Nc2ccccc2F)cc1 (centres undefined)	-0.9	0.1	-17.7	-1.0	5.4
COc1ccc(C2C(C#N)=C(C)NC3=C2S(=O)(=O)c2ccccc23)cc1 (centres undefined)	-0.3	-16.4	-23.7	-4.1	31.6*
O=C(O)/C(=C/c1ccco1)NC(=O)c1ccccc1	0.9	-12.3	33.7*	-0.6	0.5
Cc1ccc(CNC(=O)c2cc3sc(Cl)cc3n2C)cc1	nt	nt	nt	nt	-6.1
COP(=O)(/C=C/c1ccccc1)C(O)c1ccc(F)cc1 (centres undefined)	0.9	-7.8	44.9*	0.7	2.6
CCc1ccc(CNCc2c(C(=O)O)n(Cc3ccc(C)cc3)c3cc(C)ccc23)cc1	1.0	nt	nt	nt	-0.7
CCN(C(=O)c1cc2c(Cl)nc3ccccc3c2s1)c1cccc(Cl)c1	0.6	nt	nt	nt	-4.3
COCCn1c(N)c(C#N)c2nc3ccccc3nc21	0.6	-3.7	36.0*	1.4	-5.3
CCc1ccccc1NC(=O)N1CCOc2ccccc21	0.5	nt	nt	nt	-1.1
Cc1ccc(S(=O)(=O)c2nnn3c2nc(N2CCCC(C)C2)c2cc(Cl)ccc23)cc1C (centres undefined)	0.4	nt	nt	nt	-1.8
COc1ccc(CNC(=O)Nc2cc(C)cc(C)c2)cc1	-1.5	-10.6	-12.1	-2.6	9.5
CCN1C(=O)C(CC(=O)Nc2ccc(Cl)cc2)N(NC(=O)c2ccncc2)C1=S (centres undefined)	0.0	-13.4	31.1*	-6.9	-8.6
COc1ccc(-c2nc(CSc3nnc(C)n4c3cc3sccc34)c(C)o2)cc1	-1.4	nt	nt	nt	-3.9
CNC(=S)N(CCc1c(C)[nH]c2ccc(F)cc12)Cc1cccnc1	0.4	-10.6	-11.1	6.1	31.4*
CCOC(=O)CC1C(=O)NCCN1c1nc2ccc(C)cn2c(=O)c1/C=C1\SC(=S)N(CC(C)C)C1=O (centres undefined)	104.2*	-4.1	14.2	-4.1	-11.7
CCOC(=O)c1cccc(NC(=O)N2CC(CC)Sc3ccccc32)c1 (centres undefined)	-0.9	nt	nt	nt	4.4
Cc1ccc(-c2nc(CS(=O)(=O)CC(=O)NCc3cccc(F)c3)c(C)o2)cc1	nt	-2.3	11.6	0.7	7.4
Cc1nn(CC(=O)NC2CC2)c(=O)c2cc3cc(F)ccc3n12	-0.2	nt	nt	nt	6.5
COc1ccc(C2=NN(C(=O)CSc3nc(=O)n4cccc(C)c4n3)C(c3ccc(C)cc3)C2)cc1 (centres undefined)	1.0	-21.8	34.4*	-2.6	0.4
